The list is not random: actives were taken first. Their share in the collection is about 31%.
CYP2C9 inhib – human CYP2C9 inhibition; P11712; inhibition, % at 5 µM; CYP2C9 Supersomes, luciferin-H conversion, luminescence; 96,000 compounds, 20% hits;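 active = blocking of liver enzyme CYP2C9 beyond about 50% at 5 µM, limit read from the data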
CYP2C9 act – CYP2C9 (human) activation; AID 1024; recombinant CYP2C9, luciferin-H conversion, luminescence; hits give high values; factor 1 = untreated enzyme, 0 = blocked; activation factor at 5 µM; 96,000 compounds, 1.4% hits;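 active = activation factor of 2 or more for CYP2C9 at a 5 µM dose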;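 note: 0 = sulfaphenazole-blocked wells and 1 = vehicle-only wells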
CYP2C19 inhib – inhibitors of human CYP2C19 | 96,000 compounds, 21% hits | inhibition, % at 5 µM | CYP2C19 Supersomes, luciferin-H EGE luminescence, 30 min | P33261 | AID 778;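 active = CYP2C19 inhibition above a set limit at 5 µM in the primary screen, cut at about 50% in these data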;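 note: plate controls were negative control wells for no effect and 2.5 mM tranylcypromine positive control for full effect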
Target sequence (P33261 whole entry, looked up): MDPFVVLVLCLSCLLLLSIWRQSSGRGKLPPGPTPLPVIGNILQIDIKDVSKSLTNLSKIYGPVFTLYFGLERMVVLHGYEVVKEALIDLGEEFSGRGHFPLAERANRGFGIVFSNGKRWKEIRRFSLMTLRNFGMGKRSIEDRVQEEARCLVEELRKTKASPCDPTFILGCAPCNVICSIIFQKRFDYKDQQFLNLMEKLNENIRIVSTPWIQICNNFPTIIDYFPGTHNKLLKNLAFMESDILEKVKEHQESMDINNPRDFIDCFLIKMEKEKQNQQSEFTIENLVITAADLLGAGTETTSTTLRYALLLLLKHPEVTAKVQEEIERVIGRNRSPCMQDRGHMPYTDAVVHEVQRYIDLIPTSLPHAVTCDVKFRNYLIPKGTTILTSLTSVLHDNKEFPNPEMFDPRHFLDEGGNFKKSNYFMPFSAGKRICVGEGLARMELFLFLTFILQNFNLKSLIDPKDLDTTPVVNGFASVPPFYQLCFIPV
CYP2C19 activ – activators of human cytochrome P450 2C19. 96,000 tested, under 10 active. AID 1025. P33261. activation factor at 5 µM. recombinant CYP2C19, luciferin-H EGE luminescence; hits give high values; 0 = fully inhibited enzyme, 1 = untreated enzyme;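 active = activation factor of at least 2 at 5 µM in the primary screen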;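 note: 0 = wells with 2.5 mM tranylcypromine and 1 = vehicle-only wells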
Active calls of the source: *.

SMILES	CYP2C9 inhib	CYP2C9 act	CYP2C19 inhib	CYP2C19 activ
CCOC(=O)/C(C#N)=C/NC(=O)NC(C)(C)C	20	0.8	34	0.7
CN(C(=O)c1ccco1)c1nnc(C23CC4CC(CC(C4)C2)C3)s1	18	0.8	9	0.9
Cc1ccc(SCC(=O)NCCSC(C)(C)C)cc1	38	0.6	34	0.7
COCCn1c(C)cc(C(=O)COC(=O)c2ccc3ncsc3c2)c1C	-99	2*	29	0.7
O=C(/C=C/c1ccccc1)N1CCC(Cc2ccccc2)CC1	24	0.8	36	0.6
O=C(OCC(=O)N1CCN(C(=O)c2ccco2)CC1)c1cc(-c2ccc(F)cc2)nc2ccccc12	40	0.6	12	0.9
CC(C)CN(C(=O)COC(=O)c1cc2c(s1)CCC2)C1CCS(=O)(=O)C1 (configuration not stated)	10	0.9	-4	1
COc1ccc(Cl)cc1-n1c(=S)sc2c(=O)[nH]c(SCC(=O)NCC3CCCO3)nc21 (configuration not stated)	53*	0.5	3	1
O=C(c1n[nH]c2ccccc12)N1CCN(S(=O)(=O)c2ccc3ccccc3c2)CC1	56*	0.4	22	0.8
O=C(CSc1nnc(C2CC2)n1Cc1ccccc1)NCc1ccccc1	18	0.8	26	0.7
COc1cccc(C(=O)N2CCN(C3CCN(Cc4ccccc4)CC3)CC2)c1	-6	1.1	-6	1.1
Cc1ccc(-n2nnnc2-c2cnc3ccc(Cl)cc3c2-c2ccccc2)cc1	40	0.6	27	0.7
CCOC(=O)CN(C(=O)c1ccccc1)c1ccccc1C	30	0.7	19	0.8
CCNc1nc(NC(C)C)nc(OCCNS(=O)(=O)c2cc(C)ccc2C)n1	-40	1.4	50	0.5
CC(C)(C)OC(=O)N1CCC[C@H]1c1nnc(SCc2c(Cl)cccc2Cl)o1	78*	0.2	71*	0.3
CC1Cc2ccccc2N1C(=O)CSc1nc2ccccc2n1CC(=O)N1CCOCC1 (configuration not stated)	44	0.6	-2	1
CCOc1ccc(N(CC(=O)NCC2CCCO2)S(=O)(=O)c2ccc(Cl)cc2)cc1 (configuration not stated)	45	0.6	88*	0.1
COc1cc(CNC2CCCC2)cc(OC)c1	40	0.6	71*	0.3
COC(=O)c1c(C)oc2ccc(NS(=O)(=O)c3cc(OC)ccc3OC)cc12	15	0.8	4	1
Brc1ccccc1OCCCn1cnc2ccccc21	60*	0.4	58*	0.4
Cc1ccc(C(C)C)c(OCC(=O)Nn2c(C)nc3ccccc3c2=O)c1	84*	0.2	6	0.9
O=C(CSc1nnc(-c2ccc(O)cc2)n1Cc1ccco1)c1ccccc1	50*	0.5	38	0.6
Cc1ccc(C(=O)OCc2nnc(-c3ccccc3)o2)o1	42	0.6	80*	0.2
COC(=O)c1cccnc1-n1c(=O)c2cccnc2n(Cc2cccc(OC)c2)c1=O	43	0.6	78*	0.2
CCCc1nc2c(o1)CC(CC(C)SCC)CC2=O (configuration not stated)	42	0.6	51*	0.5
SMILES	CYP2C9 inhib	CYP2C9 act	CYP2C19 inhib	CYP2C19 activ
COc1cc(CSc2nnnn2-c2ccc(C)cc2)cc(OC)c1OC	64*	0.4	34	0.7
CC(=O)N(CCN(C(C)=O)c1ccccc1)c1ccccc1	-21	1.2	73*	0.3
O=C(c1ccc(-c2ccccc2)cc1)N1CCN(Cc2ccccn2)CC1	-9	1.1	-4	1
COc1cc(-c2nc(-c3ccccc3)c(-c3cccs3)[nH]2)cc(OC)c1O	82*	0.2	61*	0.4
CCn1c(/C=C/N(C)c2ccccc2)[n+](CC)c2ccc(Cl)cc21	16	0.8	2	1
Cc1cccc2sc(NC(=O)c3ccc(Cl)s3)nc12	28	0.7	18	0.8
COC(=O)CC1=C(C)C(=O)CC2C(C)(C)CCCC12C (configuration not stated)	17	0.8	57*	0.4
CCc1nnc(NC(=O)C2COc3ccccc3O2)s1 (configuration not stated)	56*	0.4	14	0.9
CSc1ccccc1NC(=O)c1ccco1	2	1	-4	1
CCOC(=O)c1ccc(NC(=O)C2CC2)cc1	35	0.7	79*	0.2
Cc1ccc(S(=O)(=O)NC(=O)Nc2cc(C)ccc2F)cc1	10	0.9	6	0.9
CCCc1ccc(-c2c(C)sc(N)c2C#N)cc1	68*	0.3	31	0.7
COc1ccc(NC(=O)C(C)N(c2ccc(C)cc2)S(C)(=O)=O)cc1 (configuration not stated)	74*	0.3	90*	0.1
CCOCCCNc1ncc2c(n1)CC(c1ccc(C)cc1)CC2=O (configuration not stated)	59*	0.4	41	0.6
COc1ccc(Cl)cc1NC(=O)Nc1ccc(Br)cn1	-6	1.1	-8	1.1
C(=N\n1cnnc1)/c1ccc(OCc2ccccc2)cc1	81*	0.2	70*	0.3
O=S1(=O)N=C(Oc2ccccc2)c2ccccc21	2	1	2	1
O=C(COC(=O)c1cc(S(=O)(=O)NCc2ccccc2)ccc1O)NCc1ccccc1	46	0.5	8	0.9
COc1ccccc1N1CCN(C(=O)c2ccc(Br)s2)CC1	89*	0.1	99*	0
CC1CCN(C(=O)CN(CCc2ccccc2)S(C)(=O)=O)CC1	14	0.9	40	0.6
CCn1c(CC(=O)Nc2ccc(C)cc2)nnc1SCC(=O)NCc1ccccc1	21	0.8	4	1
Cc1cccc(NC(=O)Cn2cnc3ccccc3c2=O)c1C	10	0.9	8	0.9
COCCOc1cc(Nc2nnc(C(F)(F)F)s2)c(Cl)cc1Cl	92*	0.1	66*	0.3
O=S(=O)(NCCCCCNS(=O)(=O)c1ccccc1)c1ccccc1	16	0.8	4	1
CCN(CC)S(=O)(=O)c1cc(C(=O)O)c(Cl)cc1Cl	12	0.9	4	1
SMILES	CYP2C9 inhib	CYP2C9 act	CYP2C19 inhib	CYP2C19 activ
O=C(Nc1ccc2c(c1)OCO2)C1CCN(S(=O)(=O)c2ccc3c(c2)OCCO3)CC1	-25	1.2	-6	1.1
O=C(C1CC1)N(CCc1ccccc1)Cc1nc2ccccc2c(=O)[nH]1	58*	0.4	56*	0.4
Cc1c(NS(=O)(=O)c2ccc3[nH]c(=O)[nH]c3c2)c(=O)n(-c2ccccc2)n1C	0	1	-13	1.1
CC(=O)/C(C(=N)N1CCN(c2cccc(Cl)c2)CC1)=C(\C)O	-92	1.9	-1	1
O=C(Cn1cccc1)NC1CCCCCC1	3	1	20	0.8
CC(C)Cn1c(-c2ccc(Cl)cc2)cnc1SCC(=O)N1CCOCC1	23	0.8	31	0.7
Cc1c(Cl)cccc1NC(=O)c1cc(-c2ccccc2O)n[nH]1	-168	2.7*	17	0.8
COCCNC(=O)C(OC(=O)CC1Sc2ccccc2NC1=O)c1ccncc1 (configuration not stated)	87*	0.1	83*	0.2

High-throughput results: PubChem, Sanford-Burnham Center for Chemical Genomics
